An excerpt weighted towards active compounds, which were near 6.2% of everything screened.
VP16 counter: inhibits Gal4-VP16 luciferase reporter, ROR gamma counter-screen | 310,000 compounds, 3.5% hits | Potency, µM (doses to about 53.6 µM), usual class: inhibitors | Drosophila S2 Gal4-VP16 UAS-luciferase, luminescence, 20 h;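 further: Gal4-VP16 expression switched on by copper sulfate through the metallothionein promoter; nearly all actives have a fitted effect of over 50% in size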
RORgamma inh: ROR gamma (mouse) transcription inhibition. Drosophila S2 Gal4-RORgamma UAS-luciferase reporter, 20 h. 310,000 compounds, 5.4% hits. AID 2551. Potency, µM (titrated, usually from 53.6 µM), actives largely listed as inhibitors; further: nearly all actives have a fitted effect of over 60% in size
Target sequence (P51450 whole entry, looked up, the tested form may be a part): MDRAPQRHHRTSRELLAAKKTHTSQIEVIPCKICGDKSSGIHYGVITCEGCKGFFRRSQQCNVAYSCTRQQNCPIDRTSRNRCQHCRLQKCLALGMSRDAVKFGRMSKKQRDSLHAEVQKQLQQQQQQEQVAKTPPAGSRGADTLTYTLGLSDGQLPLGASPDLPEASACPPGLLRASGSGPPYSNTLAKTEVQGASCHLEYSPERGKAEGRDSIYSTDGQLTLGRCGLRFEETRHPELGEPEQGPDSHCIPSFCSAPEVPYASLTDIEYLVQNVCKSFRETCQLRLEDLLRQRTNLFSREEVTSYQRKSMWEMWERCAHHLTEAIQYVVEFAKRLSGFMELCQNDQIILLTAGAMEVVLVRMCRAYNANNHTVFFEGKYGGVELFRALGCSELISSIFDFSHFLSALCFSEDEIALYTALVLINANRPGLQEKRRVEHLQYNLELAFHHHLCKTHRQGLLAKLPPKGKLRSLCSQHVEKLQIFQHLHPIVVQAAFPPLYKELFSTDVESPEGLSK
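Luminescence from a UAS-regulated Photinus luciferase reporter in stably transfected Drosophila Schneider cells is measured; decreased signal marks ROR gamma inhibition. Fusion expression is induced by 700 uM copper sulfate for 20 hr.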
Luc counter: blocks Kinase-Glo luciferase, a counter-screen artifact; Potency, µM (series often up to 38.3 µM), usual class: inhibitors; Kinase-Glo luciferase, ATP luminescence, 8 min; 200,000 compounds, 0.28% hits; further: nearly all actives have a fitted effect of over 60% in size
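Recombinant Kinase-Glo luciferase, 10 uM ATP (linear range), luciferin; imidazole pH 7.2 / KCl / MgCl2 / Tween / BSA buffer; 8 min RT; luminescence.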
A number is an active result; - = inactive; ? = inconclusive; . = no result shown; ! = not active in a repeat; [ ] = another dose, or the depositor's remark. The call rests on the fitted dose curve; in most records, active means well fitted curve in the direction sought with a large enough effect; inconclusive means small, poorly fitted or top-dose-only effect, or another doubt; inactive means no such curve, though single readings can be large; an effect the other way counts as inactive or inconclusive.

SMILES | VP16 counter | RORgamma inh | Luc counter
Cc1ccc(N2C(=O)C3C4C=CC(CNC(=S)N5CCN(c6ccccn6)CC5)(O4)C3C2=O)cc1 (stereo not given) | - | ? | -
CC(C)c1nc2ccccc2n1CC(O)COC1CCCCC1 (stereo not given) | - | - | -
CN(C)c1ccc(N=Nc2ccccc2Br)cc1 | ? | 8.9µM | .
C[C@@H](C(=O)NCc1ccccc1)N1C(=O)C2CC=CCC2C1=O (stereo not given in full) | - | - | -
CCOC(=O)C1(Cc2cccc(F)c2)CCN(Cc2c(C)nn(CC)c2C)CC1 | - | ? | .
Cc1cc(C)c(NC(=O)c2ccccc2C(=O)c2ccccc2)c(C)c1 | - | - | -
COc1ccc2c(=O)c(OC)c(-c3ccccc3)oc2c1 | - | - | -
COc1ccc(-c2cc(=O)c3c(O)cc(O)c(-c4cc(-c5cc(=O)c6c(O)cc(O)cc6o5)ccc4OC)c3o2)cc1 | - | - | -
O=[N+]([O-])c1cc(Br)c(Nc2ccccc2)c([N+](=O)[O-])c1 | 13µM | ? | .
C/C(N)=C(/C#N)C(=O)COC(=O)CSc1ccccc1 | - | - | -
Cc1cc(C)n2nc(SCc3nnc(-c4ccccc4Br)o3)nc2n1 | - | - | -
Cc1cccc(OCc2n[nH]c(=S)n2C2CCCCC2)c1 | 1.3µM | 0.79µM | -
CC1CCN(c2ccc(N3C(=O)C4CCCCC4C3=O)cc2[N+](=O)[O-])CC1 (stereo not given) | - | - | -
CCOC(=O)c1c(NC(=O)CC)sc(C(=O)N2CCCCC2)c1C | - | - | -
COc1cc(C(=O)Nc2nc3ccccc3[nH]2)cc(OC)c1OC | 10µM | 10µM | -
CCNC(=O)NC(=O)C(C)SCc1ccccc1C (stereo not given) | - | - | -
N#CC1=C2N=C(N)c3ccccc3N2C2=C(C(=O)CCC2)C1c1ccc(F)cc1 (stereo not given) | - | - | .
O=C(Nc1ccc(Cl)cc1)N1CCc2ccccc2C1 | ? | 0.891µM | -
CS(=O)(=O)N(CC(=O)NCc1ccco1)c1ccc(OCc2ccccc2)cc1 | - | - | -
CC(C)(C)c1ccc(C(=O)Nc2ccc(CC(=O)O)cc2)o1 | 0.79µM | 0.79µM | -
Cc1ccc(C)n1-c1cc([N+](=O)[O-])ccc1-n1ccnc1 | - | - | .
Cc1noc(C)c1C(=O)N1CCC[C@@]2(CCN(C(c3ccccc3)c3ccccc3)C2)C1 | - | - | -
NC(=O)NCc1ccc(Cl)cc1 | - | - | -
O=C(CN1C(=O)S/C(=C\c2ccc(Cl)cc2)C1=O)NC1C=CS(=O)(=O)C1 (stereo not given) | - | - | .
COc1ccccc1N1CCN(C(=O)c2ccc([N+](=O)[O-])s2)CC1 | - | 7.9µM | .
SMILES | VP16 counter | RORgamma inh | Luc counter
CN(C)c1nc(NCc2ccccc2)nc(N/N=C/c2cccc(Br)c2)n1 | 11µM | 3.5µM | -
CC(NC(=O)CCN1N=C(c2ccccc2)CCC1=O)c1ccc2c(c1)OCCO2 (stereo not given) | - | - | -
Cc1ccc(S(=O)(=O)NCc2ccccn2)c(C)c1C | - | ? | .
COc1ccc(N(CC(=O)Nc2cc(C)ccc2C)S(=O)(=O)c2c(C)nn(C)c2C)cc1 | - | - | -
CCC(CC)NC(=O)CN(c1ccccc1OC)S(=O)(=O)c1cccs1 | - | - | .
O=C(Nc1nc2ccccc2[nH]1)C12CC3CC(CC(C3)C1)C2 | 10µM | 6.3µM | -
C/C(=N\NC(=O)CN(c1ccccc1)S(C)(=O)=O)c1ccccc1O | 3.55µM | 0.708µM | -
O=C(NCc1ccc(F)cc1)C1CCCN(c2nc3ccsc3c(=O)s2)C1 (stereo not given) | - | - | -
COc1cc(SC)ccc1C(=O)Nc1nccs1 | ? | 7.94µM | -
COc1cccc(OC)c1OCCCc1c(C)n[nH]c1C | - | - | -
CCC(C(=O)Nc1nccs1)(C(F)(F)F)C(F)(F)F | 7.9µM | 7.1µM | -
CCOC(=O)N1CCC(n2c(=S)[nH]c3cc(OCC)c(OCC)cc3c2=O)CC1 | - | - | -
COCCCNC(=S)Nc1ccc(N2CCCCC2)cc1 | ? | 18µM | -
COc1cc(OC)cc(-c2n[nH]c(=S)n2-c2cc(OC)ccc2OC)c1 | - | ? | -
N/C(=N\OC(=O)c1ccc2c(c1)OCO2)c1ccc(Cl)cc1 | - | - | ?
O=C(CN1C(=O)/C(=C/c2cccc(Cl)c2)SC1=S)NC1C=CS(=O)(=O)C1 (stereo not given) | ? | 12.6µM | .
Cc1ccc(-n2c(C)cc(/C=N/NC(=O)CN(c3ccc(C)cc3C)S(C)(=O)=O)c2C)cc1 | - | ? | -
O=C(O)CCCN1CCCCC1 | . | . | -[7.66 µM]
N/C(=N\OC(=O)c1ccncc1)c1cccc([N+](=O)[O-])c1 | - | - | .
Cc1ccccc1-c1noc(-c2ccccc2C(=O)NCC2CCCO2)n1 (stereo not given) | - | - | .
COc1ccc(Cn2c(O)c(C=Nc3ccc(C)cc3)c3ccccc3c2=O)cc1 | - | - | -
Cc1ccc(-c2cc(C(=O)N/N=C/c3ccoc3)c3ccccc3n2)cc1 | 10µM | 7.1µM | .
CCc1n[nH]c(=S)n1/N=C/c1ccccc1OCc1ccc(Cl)cc1 | - | - | -
CCOC(=O)c1ccc2c(c1)N(Cc1ccccc1C)C(=O)c1ccccc1S2=O (stereo not given) | 22µM | - | -
COc1ccc(/C(N)=N/OC(=O)c2cccc([N+](=O)[O-])c2C)cc1 | -[10 µM] | - | -
SMILES | VP16 counter | RORgamma inh | Luc counter
CCC(=O)NNC(=O)c1cc(COc2cc(Cl)cc(Cl)c2)on1 | - | - | .
CCC(=O)NC(=S)Nc1ccc(NC(=O)c2ccc([N+](=O)[O-])cc2Cl)cc1 | - | - | -
CC(C)C1S/C(=N/N=C/c2ccco2)NC1=O (stereo not given) | 3.2µM | 0.2µM | -
O=c1c(-c2cccc(Cl)c2)nc2cncnc2n1C1CC1 | - | - | .
CC1CC(C)CN(CC(=O)NCCc2ccc(S(N)(=O)=O)cc2)C1 (stereo not given) | - | - | -
COn1c(=S)[nH]c2ccccc2c1=O | - | ? | -
CC1CCCC(C)N1C(=S)SCC(=O)O (stereo not given) | - | - | -
C/C(=N\NC(=O)c1nn(C)c(C)c1Br)c1ccc(NC(=O)C2CCCC2)cc1 | ? | 5.62µM | .
COc1ccc(-n2c(=S)[nH]c3cc(C(=O)Nc4ccc(F)cc4)ccc3c2=O)c(OC)c1 | 18µM | 10µM | .
CN(Cc1ccccc1)C(=O)c1ccccc1Br | - | - | -
Cc1ccc(CN(C)S(=O)(=O)c2c(C)noc2/C=C/N(C)C)cc1 | - | - | .
CC(CC(=O)Nc1nc2ccccc2[nH]1)c1ccccc1 (stereo not given) | 4.5µM | ? | -
COC(=O)C(COC(=O)c1c(F)cccc1F)NC(=O)c1c(F)cccc1F (stereo not given) | - | - | .
CCc1ccc(NC2=NCC(c3ccccc3)S2)cc1 (stereo not given) | ? | 8.9µM | -
Cc1ccc(S(=O)(=O)NC2CC2)s1 | - | ? | .
CCOc1ccc(S(=O)(=O)N(CC(=O)Nc2cccnc2)c2ccc(F)cc2)cc1 | - | - | .
Cc1c(C(=S)Nc2ccccc2)cnn1-c1ccccc1 | - | ? | -
Cc1nnc(N/N=C/c2ccco2)n1N | 12.6µM | 11.2µM | -
Cc1c(NC(=O)C(C)OC(=O)/C=C/c2ccco2)c(=O)n(-c2ccccc2)n1C (stereo not given) | - | - | -
